# Data taken from the supplement of paper PMC6555819.
# Assays:
# Test in all cases: PBM binding z-score (relative to random genomic background probes); higher = stronger binding; sequences stand for … in GC…GCGATTGACAGCGTAGAATGAAGG
# [1] = system: RARb homodimer (NR concentration 270 nM)
# In short: (§1)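 Ligand-free nuclear receptor dimers were applied to custom Agilent 4×180K protein-binding microarrays whose double-stranded probes carried direct-repeat seeds, single-nucleotide variants, half-site ablations and random human genomic background sequences in 34-nt variable regions. Incubation lasted 1 h. Binding z-scores were computed against the random background probes from regression-normalized fluorescence.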
# [2] = system: RARg:RXRa (NR concentration 270 nM, RXRa partner concentration 90 nM)
# In short: as §1
# [3] = system: RARg homodimer (NR concentration 270 nM)
# In short: as §1
# [4] = system: RXRa DBDmut IVT, anti-RXR (DBD mutation: RXRa K156A/R161A, NR concentration 90 nM)
# In short: as §1
# [5] = system: RXRa homodimer (NR concentration 180 nM)
# In short: as §1
# [6] = system: THRa:RXRa (NR concentration 90 nM, RXRa partner concentration 90 nM)
# In short: as §1
# [7] = system: THRa homodimer (NR concentration 90 nM)
# In short: as §1
# [8] = system: VDR:RXRa (NR concentration 270 nM, RXRa partner concentration 90 nM)
# In short: as §1
# [9] = system: VDR homodimer (NR concentration 270 nM)
# In short: as §1
Sequence,PBM binding z-score [1],PBM binding z-score [2],PBM binding z-score [3],PBM binding z-score [4],PBM binding z-score [5],PBM binding z-score [6],PBM binding z-score [7],PBM binding z-score [8],PBM binding z-score [9]
CGAACTAGGGCACCAGGACAGTGAAGAGGTTGGA,0.758,0.748,1.34,0.0116,0.278,1.05,0.327,-0.582,-0.274
CCTACTGGGCCAAGGTCATTGACCAGTCAAAGCA,3.43,3.87,3.66,0.966,4.1,3.67,2.29,3.38,2.59
CGAACTAGGTCAGAGCAGGACAGTGAAGGATGAT,1.84,2.48,3.25,0.613,1.11,4.2,0.0649,0.711,-0.21
CGTCCAAGGTCCATGCTAGGTCAGTGAAAGCATT,2.62,1.41,1.22,1.41,0.238,2.73,0.766,0.731,1.07
CAAAGTAGGTCACCGGAAGGTCAAAGTCCGCATG,5.78,8.47,7.72,1.72,7.28,4.35,2.03,6.18,3.66
CGAACTAGGTCAAAGGACTGTGAAAGGCGACGTA,2.43,3.69,4.11,1.71,2.93,2.19,-0.114,1.14,-0.0761
TCGAGTAGTTTACGGGGGCATTCAGGGATGAAGA,1.53,2.16,1.57,2.09,1.48,3.55,1.05,3.09,3.23
CTATGTAGGCTAAGGGGGTCATTCAGTTTGAAAG,3.39,4.23,2.53,1.96,4.7,3.45,1.51,6.41,4.02
TCGAGTAGGTGACGGGGGCATTCAGGGATGAAGA,2.01,2.59,1.91,1.94,1.86,3.83,1.64,3.36,3.28
CCGAGTAGGTTTCGAGGGGGCATTCAGTGCGAAT,1.58,1.89,1.17,1.67,1.19,2.37,0.874,3.65,3.52
AAAATGAGGTTAAGATCAGGGAAACAGAATACAT,1.03,2.28,1.37,1.32,2.73,2.75,0.772,1.35,0.778
CTATGTAGGTTAAGGGGGTTATTCAGTTTGAAAG,2.15,2.55,1.56,1.43,2.57,2.53,1.4,5.71,3.24
CGTCAAAGTTCAAGTTAACGTAACAGAAAGCAGC,4.24,5.84,6.77,4.89,5.38,2.3,-0.142,4.32,4.05
